Many of the other results were omitted from the sample, so hits are more common in it than they were.
IDE exosite FP = exo-site inhibitors of human insulin-degrading enzyme; purified IDE, FL-6b probe fluorescence polarization; stronger effect = lower value; 6.3% of 17,000 active; P14735; z-score at 20 µM;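 active = z-score of -3 or lower, meaning strong loss of probe binding signal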;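 also: His-tagged human IDE residues 42-1019 made in E. coli with 30 nM FL-6b probe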
Target sequence (P14735 42-1019 limits assumed): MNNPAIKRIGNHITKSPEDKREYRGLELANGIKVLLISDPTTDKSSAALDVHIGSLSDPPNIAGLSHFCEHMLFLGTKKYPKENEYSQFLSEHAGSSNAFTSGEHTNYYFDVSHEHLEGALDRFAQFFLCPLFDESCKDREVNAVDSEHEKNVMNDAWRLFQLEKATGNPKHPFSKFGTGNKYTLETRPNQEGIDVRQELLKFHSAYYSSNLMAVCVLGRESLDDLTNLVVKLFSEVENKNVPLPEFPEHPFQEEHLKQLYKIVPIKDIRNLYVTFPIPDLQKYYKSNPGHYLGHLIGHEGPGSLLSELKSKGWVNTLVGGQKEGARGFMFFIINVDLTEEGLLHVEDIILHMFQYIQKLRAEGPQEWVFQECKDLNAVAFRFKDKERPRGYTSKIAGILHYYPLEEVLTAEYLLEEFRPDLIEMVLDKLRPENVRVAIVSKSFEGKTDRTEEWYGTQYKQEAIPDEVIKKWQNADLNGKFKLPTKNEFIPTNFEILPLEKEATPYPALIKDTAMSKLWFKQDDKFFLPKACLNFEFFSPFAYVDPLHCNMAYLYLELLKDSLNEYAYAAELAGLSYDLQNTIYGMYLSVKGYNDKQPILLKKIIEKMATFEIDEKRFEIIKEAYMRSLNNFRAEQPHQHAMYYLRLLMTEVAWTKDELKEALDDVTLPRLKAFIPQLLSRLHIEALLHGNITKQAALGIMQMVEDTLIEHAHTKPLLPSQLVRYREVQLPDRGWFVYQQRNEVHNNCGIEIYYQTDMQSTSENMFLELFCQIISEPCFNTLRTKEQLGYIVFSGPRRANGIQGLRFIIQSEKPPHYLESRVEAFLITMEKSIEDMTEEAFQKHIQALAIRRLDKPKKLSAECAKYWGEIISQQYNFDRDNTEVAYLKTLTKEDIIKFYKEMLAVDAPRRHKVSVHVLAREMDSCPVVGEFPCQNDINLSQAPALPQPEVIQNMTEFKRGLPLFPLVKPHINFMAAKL
Numbers stand for hits; ! = not confirmed by another sample.

Screening Cc1ccc(-c2ccc([C@H]3[C@@H](CO)N4CCCCN(C(=O)Nc5ccccc5)C[C@@H]34)cc2)cc1 returned IDE exosite FP inactive.
Screening O=S(=O)(c1ccccc1)N1CCCCN2[C@@H](CO)[C@@H](c3ccc(C#Cc4cccnc4)cc3)[C@@H]2C1 returned IDE exosite FP inactive.
CCCN(C[C@H]1[C@@H](c2ccccc2)[C@H](CO)N1C(C)=O)C(=O)NC(C)C was read as IDE exosite FP inactive.
COCCN(C[C@H]1[C@H](c2ccccc2)[C@H](CO)N1C(C)=O)C(=O)c1cccnc1 was read as IDE exosite FP inactive.
For C/C=C/c1ccc([C@H]2[C@@H](CO)N(C(=O)C3CC3)[C@H]2CN(C)C(=O)C2CC2)cc1 the results were IDE exosite FP inactive.
CN(C)CC#Cc1ccc([C@@H]2[C@@H](CO)N3CCCCN(CC4CC4)C[C@@H]23)cc1 was read as IDE exosite FP inactive.
COc1ccccc1-c1ccccc1[C@@H]1[C@H](C#N)N(C(=O)CN(C)C)[C@H]1CO was read as IDE exosite FP inactive.
O=C(C[C@H]1CC[C@H]2[C@@H](COC[C@H](O)CN2Cc2nccs2)O1)NCc1ccccc1Cl was read as IDE exosite FP inactive.
For O=C1CN(S(=O)(=O)c2ccccc2)C[C@H]2[C@@H](c3ccc(C4=CCCC4)cc3)[C@H](CO)N12 the results were IDE exosite FP inactive.
`Cc1ccccc1-c1ccc([C@@H]2[C@@H](CO)N3CCCCN(S(=O)(=O)Cc4ccccc4)C[C@H]23)cc1` gave IDE exosite FP inactive.
CC(C)NC(=O)N1CC(=O)N2[C@H](CO)[C@@H](c3ccc(/C=C/c4ccccc4)cc3)[C@H]2C1 was read as IDE exosite FP -6.9.
`CCC(=O)N1CCCCN2[C@H](CO)[C@H](c3ccc(/C=C/c4ccccc4)cc3)[C@@H]2C1` gave IDE exosite FP -7.3.
O=C1CN(S(=O)(=O)c2ccccc2)C[C@H]2[C@H](c3ccc(C#Cc4ccccc4)cc3)[C@@H](CO)N12 was read as IDE exosite FP inactive.
`COc1ccc(-c2ccc([C@@H]3[C@@H](CO)N4C(=O)CN(C(=O)C5CCOCC5)C[C@@H]34)cc2)cc1` gave IDE exosite FP inactive.
Cc1noc(C)c1NC(=O)N(C)C[C@H]1Oc2cc(C#CCN(C)C)ccc2S(=O)(=O)N([C@H](C)CO)C[C@H]1C was read as IDE exosite FP inactive.
For CC(=O)N(C[C@H]1N[C@H](CO)[C@@H]1c1ccc(-c2cncnc2)cc1)C1CCCC1 the results were IDE exosite FP inactive.
For Cc1ccc(-c2ccccc2[C@@H]2[C@H](C#N)N(c3ncc(-c4ccccc4)s3)[C@H]2CO)cc1 the results were IDE exosite FP inactive.
O=C(c1ccccn1)N1CC(=O)N2[C@@H](CO)[C@H](c3ccc(-c4cccc(F)c4)cc3)[C@@H]2C1 was read as IDE exosite FP inactive.
Screening O=C(CN1CCOCC1)N1CCCCN2[C@H](C1)[C@H](c1ccc(C#Cc3ccccc3)cc1)[C@@H]2CO returned IDE exosite FP -13.
For C[C@@H]1CCCCO[C@@H](CN(C)S(=O)(=O)c2cn(C)cn2)[C@H](C)CN([C@H](C)CO)C(=O)c2cc(NC(=O)Nc3cccc4ccccc34)ccc2O1 the results were IDE exosite FP inactive.
Screening O=C1CN(S(=O)(=O)Cc2ccccc2)C[C@@H]2[C@@H](c3ccc(C#Cc4ccccc4)cc3)[C@H](CO)N12 returned IDE exosite FP inactive.
CCC(=O)N1CC(=O)N2[C@H](C1)[C@H](c1ccc(C#Cc3cccc(F)c3)cc1)[C@@H]2CO was read as IDE exosite FP -8.1.
Screening Cc1ccccc1-c1ccc([C@H]2[C@@H](CO)N3CCCCN(S(=O)(=O)c4ccc(F)cc4)C[C@H]23)cc1 returned IDE exosite FP inactive.
CCCC#Cc1ccc([C@@H]2[C@H]3CN(C(=O)Nc4ccccc4F)CC(=O)N3[C@H]2CO)cc1 was read as IDE exosite FP inactive.
Screening Cc1ccccc1-c1ccc([C@@H]2[C@H](CO)N3CCCCN(CC4CCOCC4)C[C@@H]23)cc1 returned IDE exosite FP -5.5.
For COc1ccc(S(=O)(=O)Nc2ccc3c(c2)C(=O)N([C@@H](C)CO)C[C@H](C)[C@H](CN(C)C(=O)Nc2c(C)noc2C)OCCCC[C@H](C)O3)cc1 the results were IDE exosite FP inactive.
For O=C1CN(S(=O)(=O)c2ccccc2)C[C@@H]2[C@@H](c3ccc(Br)cc3)[C@@H](CO)N12 the results were IDE exosite FP inactive.
For CC(C)NC(=O)N1CCCCN2[C@H](CO)[C@@H](c3ccc(C#Cc4ccccc4F)cc3)[C@H]2C1 the results were IDE exosite FP -10.
For CC(C)NC(=O)N1CCCCN2[C@H](CO)[C@H](c3ccc(C#C[C@@H](C)O)cc3)[C@@H]2C1 the results were IDE exosite FP inactive.
